In ChEMBL document CHEMBL1961873, “Compounds: GSK PKIS; Assays: Nanosyn kinase panel” (2012):

Tests used:
[1] = biological target: Mast/stem cell growth factor receptor Kit (Homo sapiens) (UniProt P10721); settings: at 1 µM
[2] = system: Mast/stem cell growth factor receptor Kit (Homo sapiens), P10721 [D816V]; settings: at 0.1 µM
[3] = system: Mast/stem cell growth factor receptor Kit (Homo sapiens), P10721 [D816V]; settings: at 1 µM
[4] = system: Mast/stem cell growth factor receptor Kit (Homo sapiens), P10721 [T670I]; settings: at 0.1 µM
Mast/stem cell growth factor receptor Kit (Homo sapiens), P10721 [T670I], sequence (P10721 whole entry T670I): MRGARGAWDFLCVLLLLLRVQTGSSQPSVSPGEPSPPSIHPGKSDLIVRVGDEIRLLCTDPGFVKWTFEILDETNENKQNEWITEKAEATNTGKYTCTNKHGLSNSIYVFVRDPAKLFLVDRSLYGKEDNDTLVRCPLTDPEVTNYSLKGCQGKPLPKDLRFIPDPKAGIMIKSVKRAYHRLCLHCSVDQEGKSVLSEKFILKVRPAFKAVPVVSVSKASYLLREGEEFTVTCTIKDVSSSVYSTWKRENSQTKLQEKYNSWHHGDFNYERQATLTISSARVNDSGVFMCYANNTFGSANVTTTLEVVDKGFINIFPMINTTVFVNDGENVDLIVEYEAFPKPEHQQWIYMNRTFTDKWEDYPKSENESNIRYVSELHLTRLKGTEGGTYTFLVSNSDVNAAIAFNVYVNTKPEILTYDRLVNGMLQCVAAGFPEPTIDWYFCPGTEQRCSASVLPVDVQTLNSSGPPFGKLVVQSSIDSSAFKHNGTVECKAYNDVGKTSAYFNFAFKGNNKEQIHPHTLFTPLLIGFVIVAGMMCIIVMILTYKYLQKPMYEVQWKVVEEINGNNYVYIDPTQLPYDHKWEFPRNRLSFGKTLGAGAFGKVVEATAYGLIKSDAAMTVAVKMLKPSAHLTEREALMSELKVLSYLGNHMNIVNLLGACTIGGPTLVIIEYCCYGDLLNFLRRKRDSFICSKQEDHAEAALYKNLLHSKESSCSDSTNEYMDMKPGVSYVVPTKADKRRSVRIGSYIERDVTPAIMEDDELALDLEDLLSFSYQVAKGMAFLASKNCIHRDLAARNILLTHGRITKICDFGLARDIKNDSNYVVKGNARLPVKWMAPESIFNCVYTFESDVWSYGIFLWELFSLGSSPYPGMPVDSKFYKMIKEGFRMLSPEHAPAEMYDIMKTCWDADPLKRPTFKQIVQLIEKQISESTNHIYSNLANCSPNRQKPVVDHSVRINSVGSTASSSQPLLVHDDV

[5] = system: Mast/stem cell growth factor receptor Kit (Homo sapiens), P10721 [T670I]; settings: at 1 µM
[6] = system: Mast/stem cell growth factor receptor Kit (Homo sapiens), P10721 [V560G]; settings: at 0.1 µM
Mast/stem cell growth factor receptor Kit (Homo sapiens), P10721 [V560G], sequence (P10721 whole entry V560G): as the sequence (P10721 whole entry T670I) above, with V560G, I670T counted along it

[7] = system: Mast/stem cell growth factor receptor Kit (Homo sapiens), P10721 [V560G]; settings: at 1 µM
[8] = biological target: Tyrosine-protein kinase Lck (Homo sapiens) (UniProt P06239); settings: at 0.1 µM
Tyrosine-protein kinase Lck (Homo sapiens), sequence (P06239 2-509 limits assumed): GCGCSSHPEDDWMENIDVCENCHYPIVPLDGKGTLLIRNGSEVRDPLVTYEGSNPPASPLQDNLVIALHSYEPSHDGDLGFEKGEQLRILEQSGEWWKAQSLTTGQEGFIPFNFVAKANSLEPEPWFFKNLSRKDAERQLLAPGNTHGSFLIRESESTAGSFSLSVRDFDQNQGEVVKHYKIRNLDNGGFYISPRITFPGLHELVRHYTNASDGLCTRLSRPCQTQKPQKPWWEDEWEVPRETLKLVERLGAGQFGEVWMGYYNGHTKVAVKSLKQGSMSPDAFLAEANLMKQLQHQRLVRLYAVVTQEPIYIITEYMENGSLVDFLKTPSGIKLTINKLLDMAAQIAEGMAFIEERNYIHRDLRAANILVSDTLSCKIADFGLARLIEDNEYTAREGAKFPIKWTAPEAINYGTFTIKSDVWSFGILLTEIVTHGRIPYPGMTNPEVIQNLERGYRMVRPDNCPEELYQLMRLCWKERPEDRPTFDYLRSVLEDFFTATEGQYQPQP

[9] = biological target: Tyrosine-protein kinase Lck (Homo sapiens) (UniProt P06239); settings: at 1 µM
[10] = biological target: Leukocyte tyrosine kinase receptor (Homo sapiens) (UniProt P29376); settings: at 0.1 µM
Leukocyte tyrosine kinase receptor (Homo sapiens), sequence (P29376 whole entry): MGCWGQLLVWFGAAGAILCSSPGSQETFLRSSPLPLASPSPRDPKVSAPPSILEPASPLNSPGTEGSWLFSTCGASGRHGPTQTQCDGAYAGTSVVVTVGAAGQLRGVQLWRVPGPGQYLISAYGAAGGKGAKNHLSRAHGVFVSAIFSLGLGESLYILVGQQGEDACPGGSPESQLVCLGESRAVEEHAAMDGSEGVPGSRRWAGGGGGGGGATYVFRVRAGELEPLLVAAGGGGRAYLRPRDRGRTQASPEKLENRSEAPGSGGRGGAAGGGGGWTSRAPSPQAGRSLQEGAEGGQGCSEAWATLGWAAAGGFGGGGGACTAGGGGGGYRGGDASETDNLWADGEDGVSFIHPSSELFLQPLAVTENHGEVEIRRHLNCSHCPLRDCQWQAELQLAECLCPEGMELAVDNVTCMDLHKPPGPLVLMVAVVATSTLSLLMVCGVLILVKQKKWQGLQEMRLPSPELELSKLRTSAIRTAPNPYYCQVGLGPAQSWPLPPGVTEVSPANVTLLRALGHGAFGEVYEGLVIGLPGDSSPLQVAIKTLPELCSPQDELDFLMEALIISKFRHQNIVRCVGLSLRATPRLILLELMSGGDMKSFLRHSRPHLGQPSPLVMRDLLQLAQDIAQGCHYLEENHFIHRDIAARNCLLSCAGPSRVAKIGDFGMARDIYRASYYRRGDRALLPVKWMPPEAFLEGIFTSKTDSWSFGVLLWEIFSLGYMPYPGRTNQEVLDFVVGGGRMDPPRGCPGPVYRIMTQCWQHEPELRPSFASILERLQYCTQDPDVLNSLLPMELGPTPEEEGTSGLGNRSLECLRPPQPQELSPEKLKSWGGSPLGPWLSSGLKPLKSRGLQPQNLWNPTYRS

[11] = biological target: Leukocyte tyrosine kinase receptor (Homo sapiens) (UniProt P29376); settings: at 1 µM
[12] = biological target: Tyrosine-protein kinase Lyn (Homo sapiens) (UniProt P07948); settings: at 0.1 µM
Tyrosine-protein kinase Lyn (Homo sapiens), sequence (P07948 2-512 limits assumed): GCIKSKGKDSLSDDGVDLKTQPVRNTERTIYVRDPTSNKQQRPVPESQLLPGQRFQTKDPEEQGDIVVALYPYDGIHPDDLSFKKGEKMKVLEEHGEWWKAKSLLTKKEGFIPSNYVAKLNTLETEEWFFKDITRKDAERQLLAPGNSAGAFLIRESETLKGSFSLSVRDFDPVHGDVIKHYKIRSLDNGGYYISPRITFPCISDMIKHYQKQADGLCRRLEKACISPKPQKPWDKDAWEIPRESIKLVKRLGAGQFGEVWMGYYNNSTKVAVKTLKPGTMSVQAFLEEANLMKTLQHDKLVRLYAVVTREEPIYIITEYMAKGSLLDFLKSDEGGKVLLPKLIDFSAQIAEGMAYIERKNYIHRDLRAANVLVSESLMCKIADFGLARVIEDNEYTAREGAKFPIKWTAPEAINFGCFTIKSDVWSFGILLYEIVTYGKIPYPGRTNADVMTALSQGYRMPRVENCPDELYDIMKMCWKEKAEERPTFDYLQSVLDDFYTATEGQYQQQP

[13] = biological target: Tyrosine-protein kinase Lyn (Homo sapiens) (UniProt P07948); settings: at 1 µM
[14] = biological target: Tyrosine-protein kinase Lyn (Homo sapiens) (UniProt P07948); settings: at 0.1 µM; remark: listed apart in the source
[15] = biological target: Tyrosine-protein kinase Lyn (Homo sapiens) (UniProt P07948); settings: at 1 µM; remark: listed apart in the source
[16] = biological target: T1, Tyrosine-protein kinase Mer (Homo sapiens) (UniProt Q12866); settings: at 0.1 µM
T1 sequence (whole entry): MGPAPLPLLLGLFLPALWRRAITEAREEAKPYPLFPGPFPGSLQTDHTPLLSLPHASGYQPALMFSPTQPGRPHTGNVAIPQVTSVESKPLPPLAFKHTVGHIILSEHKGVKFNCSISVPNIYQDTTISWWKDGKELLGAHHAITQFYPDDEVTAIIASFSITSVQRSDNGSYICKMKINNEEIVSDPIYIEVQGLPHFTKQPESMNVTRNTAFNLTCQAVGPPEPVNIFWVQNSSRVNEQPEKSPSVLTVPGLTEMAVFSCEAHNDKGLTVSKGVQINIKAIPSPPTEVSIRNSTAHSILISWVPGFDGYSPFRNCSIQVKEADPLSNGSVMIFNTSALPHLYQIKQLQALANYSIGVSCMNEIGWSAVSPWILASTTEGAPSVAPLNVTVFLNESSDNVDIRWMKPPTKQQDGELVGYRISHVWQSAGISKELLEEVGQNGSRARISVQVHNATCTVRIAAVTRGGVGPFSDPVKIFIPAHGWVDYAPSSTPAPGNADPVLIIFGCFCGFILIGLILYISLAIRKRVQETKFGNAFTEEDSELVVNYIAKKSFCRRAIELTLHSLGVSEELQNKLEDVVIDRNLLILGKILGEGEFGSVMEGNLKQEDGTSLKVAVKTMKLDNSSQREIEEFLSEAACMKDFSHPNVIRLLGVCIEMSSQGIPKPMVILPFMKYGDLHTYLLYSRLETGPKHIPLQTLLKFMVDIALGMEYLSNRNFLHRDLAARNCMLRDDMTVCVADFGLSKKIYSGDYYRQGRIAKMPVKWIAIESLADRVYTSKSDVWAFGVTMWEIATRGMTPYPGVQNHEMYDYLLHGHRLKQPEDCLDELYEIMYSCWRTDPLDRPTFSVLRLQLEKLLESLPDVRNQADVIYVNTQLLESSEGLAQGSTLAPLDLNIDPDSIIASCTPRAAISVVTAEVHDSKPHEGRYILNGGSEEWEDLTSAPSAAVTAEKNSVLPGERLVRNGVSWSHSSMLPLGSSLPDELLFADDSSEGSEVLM

[17] = biological target: T1, Tyrosine-protein kinase Mer (Homo sapiens); settings: at 1 µM
[18] = biological target: Hepatocyte growth factor receptor (Homo sapiens) (UniProt P08581); settings: at 0.1 µM
Hepatocyte growth factor receptor (Homo sapiens), sequence (P08581 whole entry): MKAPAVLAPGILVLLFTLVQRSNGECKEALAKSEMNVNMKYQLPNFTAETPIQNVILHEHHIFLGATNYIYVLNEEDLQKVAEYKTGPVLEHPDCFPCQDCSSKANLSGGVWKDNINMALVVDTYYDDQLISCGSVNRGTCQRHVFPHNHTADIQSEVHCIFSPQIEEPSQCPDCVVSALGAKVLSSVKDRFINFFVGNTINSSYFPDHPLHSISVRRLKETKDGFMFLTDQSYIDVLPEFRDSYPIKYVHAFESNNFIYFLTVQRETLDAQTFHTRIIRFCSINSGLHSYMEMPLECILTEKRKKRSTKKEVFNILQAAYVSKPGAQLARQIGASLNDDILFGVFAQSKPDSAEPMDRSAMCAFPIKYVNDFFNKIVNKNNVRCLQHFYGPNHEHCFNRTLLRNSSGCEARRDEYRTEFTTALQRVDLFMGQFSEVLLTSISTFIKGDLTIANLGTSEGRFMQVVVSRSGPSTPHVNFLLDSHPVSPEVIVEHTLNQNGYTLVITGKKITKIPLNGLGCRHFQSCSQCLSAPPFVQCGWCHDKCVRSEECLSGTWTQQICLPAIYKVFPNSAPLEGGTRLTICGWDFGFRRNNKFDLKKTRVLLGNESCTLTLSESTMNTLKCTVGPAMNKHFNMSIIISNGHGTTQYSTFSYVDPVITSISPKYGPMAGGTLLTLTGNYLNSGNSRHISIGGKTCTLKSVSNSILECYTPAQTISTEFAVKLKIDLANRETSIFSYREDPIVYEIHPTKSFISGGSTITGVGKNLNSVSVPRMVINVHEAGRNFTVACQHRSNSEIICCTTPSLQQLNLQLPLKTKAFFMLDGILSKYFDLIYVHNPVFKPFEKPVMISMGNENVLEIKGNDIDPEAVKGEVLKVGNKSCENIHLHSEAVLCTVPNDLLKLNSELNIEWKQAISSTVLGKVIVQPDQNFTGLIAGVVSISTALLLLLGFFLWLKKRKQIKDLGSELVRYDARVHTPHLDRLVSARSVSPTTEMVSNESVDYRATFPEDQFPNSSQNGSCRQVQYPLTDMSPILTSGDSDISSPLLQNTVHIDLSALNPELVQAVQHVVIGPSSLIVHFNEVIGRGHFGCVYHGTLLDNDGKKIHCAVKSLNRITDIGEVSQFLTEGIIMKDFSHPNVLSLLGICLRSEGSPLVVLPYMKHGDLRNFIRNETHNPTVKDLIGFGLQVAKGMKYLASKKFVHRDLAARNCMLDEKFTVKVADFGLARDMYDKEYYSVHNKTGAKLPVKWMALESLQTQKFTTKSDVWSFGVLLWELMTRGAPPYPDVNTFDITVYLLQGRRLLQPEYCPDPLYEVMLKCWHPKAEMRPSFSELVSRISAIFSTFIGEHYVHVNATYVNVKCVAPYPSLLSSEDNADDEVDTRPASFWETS

[19] = biological target: Hepatocyte growth factor receptor (Homo sapiens) (UniProt P08581); settings: at 1 µM
[20] = biological target: T2, Muscle, skeletal receptor tyrosine-protein kinase (Homo sapiens) (UniProt O15146); settings: at 0.1 µM;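 also: values are mean inhibition of MuSK from the GSK PKIS kinase screening panel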
T2 sequence (whole entry): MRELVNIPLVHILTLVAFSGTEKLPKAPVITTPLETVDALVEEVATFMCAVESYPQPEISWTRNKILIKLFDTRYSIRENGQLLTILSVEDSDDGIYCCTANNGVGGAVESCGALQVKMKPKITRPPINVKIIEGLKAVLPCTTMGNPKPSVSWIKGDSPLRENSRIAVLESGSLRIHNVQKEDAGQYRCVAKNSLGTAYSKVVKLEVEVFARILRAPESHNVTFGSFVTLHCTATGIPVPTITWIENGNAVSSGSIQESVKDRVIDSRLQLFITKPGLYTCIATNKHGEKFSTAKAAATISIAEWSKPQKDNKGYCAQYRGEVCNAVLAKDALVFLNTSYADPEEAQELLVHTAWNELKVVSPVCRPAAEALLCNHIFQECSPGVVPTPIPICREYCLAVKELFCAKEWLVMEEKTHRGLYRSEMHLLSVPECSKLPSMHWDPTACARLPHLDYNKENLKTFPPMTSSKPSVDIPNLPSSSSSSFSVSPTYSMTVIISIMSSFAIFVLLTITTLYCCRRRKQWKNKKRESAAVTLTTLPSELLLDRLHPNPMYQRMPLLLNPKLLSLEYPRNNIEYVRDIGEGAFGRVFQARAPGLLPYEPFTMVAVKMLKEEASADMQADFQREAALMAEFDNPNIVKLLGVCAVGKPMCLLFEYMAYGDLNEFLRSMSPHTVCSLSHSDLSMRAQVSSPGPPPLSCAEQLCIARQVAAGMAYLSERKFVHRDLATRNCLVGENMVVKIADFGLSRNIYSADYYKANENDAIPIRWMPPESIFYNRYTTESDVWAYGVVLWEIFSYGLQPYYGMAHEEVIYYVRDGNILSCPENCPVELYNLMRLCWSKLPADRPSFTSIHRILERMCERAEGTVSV

Mast/stem cell growth factor receptor Kit (Homo sapiens), sequence (P10721 whole entry): as the sequence (P10721 whole entry T670I) above, with I670T counted along it
Mast/stem cell growth factor receptor Kit (Homo sapiens), P10721 [D816V], sequence (P10721 whole entry D816V): as the sequence (P10721 whole entry T670I) above, with I670T, D816V counted along it

Compound	inhibition [1] [%]	inhibition [2] [%]	inhibition [3] [%]	inhibition [4] [%]	inhibition [5] [%]	inhibition [6] [%]	inhibition [7] [%]	inhibition [8] [%]	inhibition [9] [%]	inhibition [10] [%]	inhibition [11] [%]	inhibition [12] [%]	inhibition [13] [%]	inhibition [14] [%]	inhibition [15] [%]	inhibition [16] [%]	inhibition [17] [%]	inhibition [18] [%]	inhibition [19] [%]	inhibition [20] [%]
O=C1Nc2ccc(C(=O)c3ccco3)cc2C1=Cc1cc(Cl)c(O)c(Cl)c1	63.5	1.83	0.61	2.58	21.1	3.94	6.75	2.53	12.8	9.03	44.2	5.67	18.9	2.95	16.2	1.35	4.42	2.06	15.7	4.03
COc1cc2c(cc1Nc1nc(N3CCc4ccccc43)c3cc[nH]c3n1)N(C(=O)CN(C)C)CC2	5.18	3.89	5.06	1.21	4.61	0.64	1.28	1.15	6	75.9	89.9	1.75	1.39	0.29	1.23	1.28	0.11	2.24	-6.58	-0.85
COc1cc2ncn(-c3cc(OCc4ccccc4Cl)c(C(N)=O)s3)c2cc1OC	15.6	0.27	-0.43	2.57	8.11	2.29	3.13	2.94	19	1.19	4.03	3.15	25.6	2.45	21.1	1.26	8.5	-0.6	19.7	4.75
CCn1c(-c2nonc2N)nc2cncc(C(=O)N3CC[C@H](N)C3)c21	6.77	5.29	5.73	3.35	3.02	2.5	-1.61	–	–	4.31	4.61	8.57	7.74	6.42	5.67	0.47	3.48	5.74	5.85	4.23
CC(C)=Cc1cccc2c1/C(=N/Nc1ccc(S(N)(=O)=O)cc1)C(=O)N2	67.5	2.15	4.23	5.7	52.1	4.73	10.1	3.66	14.7	1.87	11.3	6.78	35.8	5.19	29.9	0.25	3.48	-0.76	19.6	7
[O-][S+]1CCN(Cc2ccc(-c3ccc4ncnc(Nc5ccc(OCc6ccccc6)c(F)c5)c4c3)o2)CC1	3.42	2.25	-1.53	0.34	1.07	-2.07	-2.71	1.81	7.89	2.21	3.33	2.19	5.34	1.2	1.42	42.1	81.8	6.51	0.93	1.44
Cc1nnc(-c2ccc(C)c(-c3ccc(C(=O)Nc4cccc(C#N)c4)cc3)c2)o1	6.9	2.18	2.02	0.85	1.69	0.81	2.86	1.89	2.99	2.14	1.76	3.98	6.36	2.18	5.78	0.8	2.51	3.66	-0.54	2.58
CC1=C(C(=O)Nc2ccc3[nH]ncc3c2)C(c2ccc(F)cc2)NC(=O)N1 (stereo not drawn)	3.87	0.52	1.15	1.53	0.34	-1.67	0.31	-0.28	3.1	0.93	1.52	2.06	2.69	0.99	1.73	1.43	0.93	3	14.9	1.49
Nc1nc(-c2ccc3c(c2)C(=Cc2cc(Br)c(O)c(Br)c2)C(=O)N3)cs1	3.41	0.19	-1.02	-2.39	-1.52	3.52	1.96	-1.54	4.41	1.87	17.4	0.87	6.57	0.59	4.62	-0.02	3.29	1.02	4.73	0.81
CC(=O)Nc1cccc(C#Cc2cncnc2Nc2ccc(OCc3cccc(F)c3)c(Cl)c2)n1	2.11	-0.94	3.5	-1.12	0.59	2.08	4.22	1.9	1.84	-0.61	1.48	0.69	4.88	0.67	3.79	-0.16	0.67	-2.7	2.91	2.44
COc1ccc2cc(-c3c(-c4ccncc4)nc(-c4ccc([S+](C)[O-])cc4)n3C)ccc2c1 (stereo not drawn)	-0.76	1.61	4.68	-0.37	-0.98	2.62	0.15	2.55	6.96	2.55	2.37	2.95	9.35	1.98	6.67	0.48	6.32	4.07	-0.71	1.76
CS(=O)(=O)Nc1ccc(N/C=C2\C(=O)Nc3ccccc32)cc1	86.6	-1.84	-0.2	7.79	61.3	4.08	20.4	-0.69	5.83	0.19	3.76	0.65	12.1	-0.91	11.3	-0.15	3.63	-4.32	-0.23	2.12
CS(=O)(=O)CCNCc1nc(-c2ccc3ncnc(Nc4ccc(F)c(Cl)c4)c3c2)cs1	5.11	3.12	2.42	1.78	2.83	10.4	10.7	3.91	20	2.39	1.99	4.29	27.3	3.57	19.4	0.48	4.95	3.54	9.65	1.59
Cc1ccc(NC(=O)c2ccnc(N3CCCC3)c2)cc1-c1ccc(C(=O)NCC2CC2)cc1	2.92	2.61	7.08	2.54	3.2	0.26	1.23	-3.71	1.56	2.27	2.5	3.64	8.64	1.83	5.14	1.62	3.81	9.41	7.36	4.38
